Among the data in ChEMBL document CHEMBL1201862, “PubChem BioAssay data set” (2004) are GI50 values, retold here.

Out of some 54,000 sequences screened, about 2,800 (5.2%) were called active. Cut-off read from the data, not from the text of the source: active = GI50 up to about 1.1 µM and inactive = higher. Only a selection was taken, and actives are over-represented in it overall. Potency and affinity values are given separately.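 Exposure lasted 48 hours, with cells grown in 96-well plates and compounds tested at five concentrations. GI50 = concentration required for 50% inhibition of growth.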

The subject of this assay is NCI-H226. In words: NCI tumour cell line growth inhibition, 48 h.
In the case of TRIBUTYLCHLOROSTANNANE, CHEMBL1088186, the GI50 came to 210 nM.
